Over roughly 25,000 sequences, “ln(normalized median fluorescence intensity)” has its median near 6.7; the highest 2% begin near 10. Only a selection was taken, and the highest values are over-represented in it overall.
What follows are sequences tested on PfHDP1 homeodomain (GST-tagged) (assay: gcPBM binding intensity (ln(normalized median fluorescence intensity)); higher = stronger DNA binding).
In short: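 Each value is the highest Masliner-normalised natural-log median intensity across replicate spots of either orientation of a probe. The probes were primer-extended double-stranded 36-bp intergenic genomic sequences on an Agilent 4 × 180k array, alongside negative controls, exposed for 1 h to GST-tagged P. falciparum DNA-binding domains expressed in E. coli. Bound protein was picked up with Alexa488 anti-GST antibody and scanned at 488 nm.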

| Sequence | gcPBM binding intensity (ln) |
| --- | --- |
| AAAATAAGTAATTACTAATATATAAATTAATAATTA [CACACA_negctrl_site1602] | 5.84 |
| GTTCTTTCAAATTATACACACCAAAAAAAAAAAAAA [CACACA_site5660] | 6.62 |
| TATGTGCACCCATGTACATGCGGACATATGTTATAT [TGCATGCA_site383] | 10.6 |
| CCCATGCATTTTTGCACACACATATATTTATAAATA [CACACA_site6785] | 10.7 |
| ATATATATCTTTTGTGTGCACATATATATAATATAT | 10.9 |
| AATAATTTTTTAAACACACACACATATATATATATA [CACACA_site95] | 9.08 |
| TTAATTTATTTATGCACACATATATAATTACCCATA [CACACA_site682] | 10.7 |
| TTTAAATTTTAATATGCACACAAAATGTTATATTAA [CACACA_site8015] | 9.9 |
| AAAATTTAATATAATGCACACATAAAAAAAAAAAAA [CACACA_site7923] | 10.4 |
| AAAAAAAAAAAAAAATGTACATATATATATTATAAA [XGTACX_site518] | 6.33 |
| AAAAAAAAAAAAACTAGTACATATATATAGTATGAA [XGTACX_site6279] | 6.33 |
| AAAAATATAAAAATAGCACACATATATACATATATA [CACACA_site7901] | 6.67 |
| AAAATTAATGTTGGTTGTACAAAAATTAAATATGGT [XGTACX_site66] | 6.85 |
| TTAATTTTATTTTTTTGTACACATAAATATTATAAA [XGTACX_site4680] | 6.62 |
| GCACAAATATATATATATATATATATATATATATAT [GTGCAC_negctrl_site661] | 9.39 |
| TCATACATTTTCCTTGCACACATTTATAATTAATGG [CACACA_site4511] | 8.55 |
| TTTGTTCATATTATTGTGCACTTAAACGTAACAAAA [GTGCAC_site9505] | 10.1 |
| TATATATATATATGAGTGCATATGTGTAATATAAAA | 9.65 |
| GCTTATAAGATATGCACACACAACACTTACAAAAAA [CACACA_site817] | 9.27 |
| TTATTTTAAATTAACACATGCATAATATATGTATAT [TGCATGCA_site597] | 6.31 |
| TATGGAAGAAAATATACACACAAAAAAAAAAAATGT [CACACA_site1486] | 6.58 |
| ATAATATATATATATGCATGTACATATTTATCTTTA [TGCATGCA_site32] | 6.74 |
| AAAGGATTTATACTAGTGCAAAAATATAAAAATATA | 9.12 |
| AAAAAAAAAAAAAAGAGTACACAGACGTTCAAAGGT [XGTACX_site7566] | 6.85 |
| AAAAAAAAGAAAGAAAGTACAAATTATAAAATGAAC [XGTACX_site860] | 6.62 |
| AAGAGAAAAATATGGTTGCACTAAAAATATATATTT | 8.26 |

| Sequence | gcPBM binding intensity (ln) |
| --- | --- |
| ACATGTCAAACATTTGCACACAAAAAAATAAAAATT [CACACA_site691] | 10.2 |
| GAATAAATATTAAATGTGCACTTGAATAGATGTAAA | 9.88 |
| TATTAATAAATATGTTTACACACGAAAATACATTTT [CACACA_site1012] | 6.35 |
| ACATACAAGAATTAAACACACACAAAATATAAATTC [CACACA_site8985] | 6.8 |
| ATTCTATTCTCCTTCACACACAAAAATATTTCATCA [CACACA_site2360] | 6.98 |
| TGTATGTATTAATGCGCACACAAAAAATAACAATAT [CACACA_site1848] | 7.88 |
| TTTTTTTCTCTCTCTACACACAAGGTTTAATTTAAA [CACACA_site1690] | 6.81 |
| GGAACTTATTTTTATACACACATATGTGCATATTAT [CACACA_site629] | 10.8 |
| AATAAATATATATACACACCCATATATATATATATA [CACACA_site2595] | 9.48 |
| CATATTTTGTGAAAAAGTACATATATATATATATAT [XGTACX_site6295] | 9.38 |
| CCACGTATACGATGCACACGTATGCTTTATATATAG [CACACA_site4108] | 8.58 |
| TTTTTTTTTGTTAAAGTGCATATATTAAATTTTCCT [GTGCAC_site9677] | 7.82 |
| TAAACATAAATATGCACACATATACATATATTCATA [CACACA_site2667] | 9.75 |
| TTTTTTTTTTTTTTGTGTACTAATATTATAAATTTT [XGTACX_site4405] | 6.44 |
| TTTAGTTTTTATATAGCACACATATTGTGATTATGT [CACACA_site8316] | 6.82 |
| TATATATATATCAAGTGTACTTGTGTTTGTAATATT [XGTACX_site8854] | 8.6 |
| AATGAGAAGGACTGCACACTAAAATGGAAGGAGAAA [CACACA_site1575] | 6.97 |
| TAAGAAATAAATAGTACACACATAGACACCCACCCA [CACACA_site8429] | 7.64 |
| ATATATATATTTATAGTGCATTTATATTAAAATATC [GTGCAC_site9818] | 8.5 |
| TTATTTTATTTTTGTGCACACTGATAAATTGAAAAG [CACACA_site2949] | 11.2 |
| ATATTATTTTATGCTACACACATTTTCTCTTATAAA [CACACA_site943] | 7.25 |
| TTTGTTTTTTTGAGAGTGCAATATATATAAAAAGGG [GTGCAC_site9691] | 9.35 |
| ATATATATATATATATGTACATATTTATATTGTAAA [XGTACX_site8878] | 9.35 |
| GATGATTCAATTTATGCACACTAAAAATTAATTATA [CACACA_site4308] | 10.1 |
| AAGATAAAATGATGCACACAAAAGGGTGTAATATAT [CACACA_site1706] | 8.59 |
| TGAATAATATACATACGTACATACATATATATAATA [XGTACX_site1302] | 6.17 |

| Sequence | gcPBM binding intensity (ln) |
| --- | --- |
| TATACATATGAAAATACACACATACATACAGATATA [CACACA_site5002] | 6.64 |
| ATATATTTTTTAAACACACACATAAATATTTGTGTA [CACACA_site2879] | 6.8 |
| AAGGAGAAATATTGCACACGTGCAAAATGGTATGAG [CACACA_site259] | 10.8 |
| AATCCACTTTTTTATGTTATACAATATAAATTAAAT [XGTACX_negctrl_site446] | 6.71 |
| TACCCATGCATTTTTGCACACACATATATATATAAA [CACACA_site1429] | 10.7 |
| CCTCTTAATATGTGCACACTAAATTATAACATAATT [CACACA_site3259] | 11.3 |
| TGCCCTAACCATACTACACACACTGCTCAAAATAGT [CACACA_site2219] | 7.09 |
| GTATATTAATAAACATGTACACAATTTATTTATATT [XGTACX_site1012] | 6.6 |
| CAAAATATTTTTATAACACACATATATATAATGTGC [CACACA_site4767] | 6.52 |
| CATATTTGTATATGCACACATAAATTTTTCCATTTC [CACACA_site3467] | 10.2 |
| TTTGTTATATTTAATACACACATATTATAAACACAT [CACACA_site7703] | 6.88 |
| CATATAAAAATGTGCACACACACACCGATATATATT [CACACA_site4940] | 10.8 |
| ATAAATAATTATATATGTACACATTATGAATGGATA [XGTACX_site8336] | 6.74 |
| ATATATTATGGGTGTGCACACAATATTTATATGTTC [CACACA_site2270] | 10.9 |
| ATTTCGTAATTTATATCACACACATATATATATAAT [CACACA_site9021] | 6.84 |
| TATATATATATATTCACACATAAAAATAAAATAAAA [CACACA_site4774] | 8.8 |
| AGTAGTCTGGAGAAGAGTACACAGTATCTGGTAACA [XGTACX_site2032] | 6.02 |
| ACATTAAGACACATTGCACACGTGCACCCATAGAAA [CACACA_site8029] | 10.5 |
| TTGTTTTCACCAAATACACACAAGCATACACCCCAT [CACACA_site2717] | 7.34 |
| TACATTTTTATTTTTACACACATATTTATTTATATA [CACACA_site6609] | 7.06 |
| ATATATTTTTAATATGCACACAAGAATACATTCACA [CACACA_site914] | 9.51 |
| AATCTAATATAATGCACACATAAAAAAAAAATCAAA [CACACA_site2714] | 10.2 |
| TTGAACCTGATAAATACACACAATATAGATTTTTTT [CACACA_site7091] | 6.48 |
| GAAAAGCATAGATGCACACATATATATATATATATA [CACACA_site2169] | 9.77 |
| TTCCTCTTAATATGTGCACACTAAATTATAACCTAA [CACACA_site5751] | 11.3 |
| TATTTTCATTTGCGCGCACACAATAATAATTTTTGG [CACACA_site3525] | 8.28 |

| Sequence | gcPBM binding intensity (ln) |
| --- | --- |
| AAAAAAATAAATAAATGTACACATATATATATATAT [XGTACX_site4350] | 9.25 |
| ATTTTTGTAATTATTTGTACACATTTATTTATGTGT [XGTACX_site1864] | 6.76 |
| AGCTCTTGTCATTTTGCACACACACCGGTATAGGTT [CACACA_site5654] | 10.4 |
| AATGAGCGTTAAAAATGTACAGAAAATTGGAATTAT [XGTACX_site5743] | 6.75 |
| ATATAAATATATTGCACACACAATTATTATTATTAT [CACACA_site7147] | 10.7 |
| ATATACATATATATGGGTACATATATTAATATATAT [XGTACX_site8358] | 6.74 |
| TTTAATTATTAAATGGTGCACTTGAAATATAAAAAT | 10.1 |
| TATGTATGTTAGTGTGCACACATAAATATTATATAT [CACACA_site9121] | 11.1 |
| GAAATTAAAAAATTTATGCACACTTTAAAAAAAAAA [CACACA_site3769] | 9.28 |
| TTTATTTATTATTAAAGTACTAAAATATATTATTAT [XGTACX_site4887] | 6.24 |
| CTTTTTTTAATGATAACACACATGTTGTGCATAGAC [CACACA_site3270] | 10.7 |
| TTTTAAATAATACATACATGCATATATACACATATA [TGCATGCA_site8] | 6.58 |
| ATTATGCACGGACACACACACACACCCCTAAAAAAT [CACACA_site5426] | 10.5 |
| CATATAAAAATATATGCACACAAATAAAAAATTATA [CACACA_site9210] | 10 |
| TGCAAAAAATTCCACACACACACACGCATATAAATA [CACACA_site6696] | 6.72 |
| ATTATGAAATATCGTGCACACACGAATAATATAAGA [CACACA_site1294] | 9.49 |
| ATAGAAATATTATATTGTACGAACAGTTATTAACAA [XGTACX_site2137] | 6.56 |
| TATATATATTTTTATGCACACACAAAGAAAATTTTC [CACACA_site8931] | 10.1 |
| AATATAATATAATGCACACATAAACAAAAAAAAAAT [CACACA_site1304] | 10.5 |
| CTTACACCCATATATACACACATGTATATTTTATAT [CACACA_site4462] | 7.24 |
| TTTTTTTAAATTATATGTACATAATTTTAATTTTAT [XGTACX_site5086] | 6.43 |
| TATACACATATATAAAGTACATATATGTGTAAAAAA [XGTACX_site8582] | 6.8 |
| GGAGGTTGTTATAAAAGTACAAAAAGTTGCAATTTT [XGTACX_site7351] | 10.7 |

Source: the supplement of paper PMC11417369
